In PubChem BioAssay (NCI) one finds growth data, which are given here for eight molecules.

Common to all, as to experiment: NCI-60 one-dose screen, 48 h (100 = growth as untreated, 0 = no growth, -100 = all killed)
Holding throughout (details): 10 µM unless noted

Experiment [1] concerns DU-145 prostate.
Experiment [2] deals with K-562 leukemia.
Experiment [3] concerns MALME-3M melanoma.
Experiment [4] has as its system MDA-MB-231 breast.
The test system of experiment [5] is RXF 393 renal.
Experiment [6] has as its system SF-268 CNS.
Experiment [7] deals with SF-539 CNS.
Experiment [8] concerns UACC-257 melanoma.
The test system of experiment [9] is M14 melanoma.
Experiment [10] deals with HCT-15 colon.
Experiment [11] has as its system HT29 colon.
The test system of experiment [12] is SNB-75 CNS.
The subject of experiment [13] is SNB-19 CNS.
Experiment [14] has as its system U251 CNS.
The test system of experiment [15] is PC-3 prostate.
Experiment [16] concerns SK-MEL-5 melanoma.
In experiment [17] the test system is UACC-62 melanoma.
The test system of experiment [18] is LOX IMVI melanoma.
Experiment [19] relates to SK-MEL-28 melanoma.

Molecules are shown by their SMILES. This is part of a sample that, as a whole, favours compounds with a hit. Of some 83,000 tested, about 20% had one in any assay.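 Values shown are percent growth following 48 h exposure of cells in 96-well plates to a single concentration of compound; below 10 was considered active.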 A number with no mark means an inactive call. The source made the active and inactive calls.

For the molecule `CCOC(=O)C(Nc1ccccc1)C(=O)OCC`, the growth in [1] is 122%; in experiment [2] it was 92.4%; in experiment [3], 93.2%; in experiment [4] it was 105%; in experiment [5] it was 114%; in experiment [6] it was 122%. Moreover, the growth in experiment [7] was 111%; in experiment [8], 112%; in experiment [9] it was 103%; in experiment [10], 98.9%; in [11], 106%; in experiment [12], 85%. For the same molecule, the growth in [13] is 105%; in experiment [14] it was 109%; in experiment [15], 88.1%; in experiment [16], 102%; in experiment [17] it was 104%; in experiment [18], 93.5%. Further, the growth in experiment [19] is 111%.

As to `O=C1Nc2ccccc2/C1=C/c1c[nH]c2ccccc12`, the growth is 98.1% in [1]; 82.8% in experiment [2]; 88.1% in experiment [3]; 71.7% in [4]; 90.9% in experiment [5]; 87.8% in experiment [6]. Besides, the growth in [7] is 80.6%; in [8], 89.2%; in experiment [9], 91.8%; in [10] it was 63.9%; in experiment [11] it was 100%; in experiment [12], 62.1%. In addition, the growth in experiment [13] is 83.8%; in experiment [14] it was 76.2%; in experiment [15] it was 72.3%; in experiment [16] it was 94.2%; in experiment [17], 81.8%; in [18] it was 75.2%. Also, the growth in experiment [19] is 101%.

As to `Oc1[nH]c2ccc(Cl)cc2c1/C=c1/ccc2c(c1)N=C(c1ccc(F)cc1)N=2`, the growth in experiment [1] was 86.3%; in experiment [2] it was 16.4%; in experiment [3] it was -3.95% (active); in [4], 63.1%; in experiment [5], 63.4%; in experiment [6], 77.2%. In addition, the growth in [7] is 92.2%; in experiment [8] it was 70.1%; in [9], 30.4%; in [10], 19.3%; in [11], 62.4%; in [12], 55.6%. The growth was 69% in experiment [13]; 72% in experiment [14]; 48.5% in experiment [15]; 59.3% in experiment [16]; 69% in experiment [17]; 46.1% in experiment [18]. The growth in experiment [19] is 53.7%.

Regarding `COc1cc(C)cc2oc3oc(=O)c(-c4csc(-c5cc6ccccc6oc5=O)n4)cc3c(=O)c12`, the growth in experiment [1] was 113%; in [2], 112%; in [3], 105%; in experiment [4], 99.5%; in [5] it was 102%; in experiment [6], 105%. The growth in [7] is 99.3%; in experiment [8] it was 115%; in experiment [9] it was 104%; in experiment [10] it was 114%; in experiment [11], 110%; in experiment [12], 113%. The growth in [13] was 99.3%; in experiment [14], 110%; in experiment [15] it was 104%; in [16] it was 99.9%; in [17], 99.2%; in experiment [18] it was 94.6%. The growth in experiment [19] was 109%.

For the molecule `O=C(Nc1ccc(Cl)c(C(F)(F)F)c1)c1ccc(Nc2ccc(Cl)nn2)cc1`, the growth in experiment [1] was 76.7%; in [2] it was 44.2%; in experiment [3] it was 106%; in experiment [4] it was 59.3%; in [5], 47.8%; in experiment [6], 80.7%. The growth is 68.1% in [7]; 74.6% in [8]; 57.4% in [9]; 46.4% in experiment [10]; 61.7% in [11]; 84.2% in experiment [12]. The growth is 76.7% in experiment [13]; 51.5% in experiment [14]; 49.6% in experiment [15]; 51.9% in experiment [17]; 54.7% in experiment [18]; 72.5% in [19].

Regarding `CC1=NC(c2ccc(Cl)cc2)C2=C(N1)/C(=C/c1ccc(Cl)cc1)CCC2` (stereo unspecified), the growth in [1] is 105%; in experiment [2], 76.6%; in [3] it was 96.4%; in [4], 107%; in experiment [5], 90.8%; in experiment [6], 99.3%. Besides, the growth in experiment [7] was 103%; in experiment [8], 93.7%; in experiment [9] it was 65.3%; in [10], 79.8%; in [11], 54.4%; in [12] it was 86.6%. Besides, the growth was 102% in experiment [13]; 66% in experiment [14]; 89.1% in [15]; 84.9% in experiment [16]; 83.3% in [17]; 36.8% in experiment [18]. Besides, the growth in [19] is 93.9%.

Turning to `O=[N+]([O-])c1cccc(N=C(Nc2cccc([N+](=O)[O-])c2)c2ccccc2)c1`, the growth in [1] is 98.2%; in [2], 45%; in experiment [3], 79.7%; in [4], 83.9%; in experiment [5] it was 82%; in experiment [6], 96.6%. Moreover, the growth was 87.1% in experiment [7]; 92.4% in experiment [8]; 85.7% in experiment [9]; 68.3% in [10]; 47.5% in experiment [11]; 84.2% in experiment [12]. The growth in experiment [13] is 92.4%; in [14], 82.6%; in experiment [15], 51.6%; in experiment [16], 70.5%; in experiment [17], 70%; in experiment [18], 97%. Also, the growth in experiment [19] was 96.3%.

With `C/C(=N\OC(=O)Nc1ccccc1)c1ccccc1`, the growth in experiment [1] is 97.1%; in [2] it was 96.6%; in experiment [3], 107%; in [4], 107%; in experiment [5] it was 87.2%; in experiment [6], 104%. For the same molecule, the growth in [7] is 105%; in experiment [8], 102%; in [9] it was 103%; in experiment [10], 96.8%; in [11], 105%; in [12], 87.7%. Also, the growth in [13] was 103%; in experiment [14], 89.7%; in [15] it was 99.4%; in [16] it was 95.6%; in experiment [17], 94.2%; in experiment [18], 110%. Further, the growth in [19] was 101%.
